# Results: PubChem BioAssay (NCI)
# About 79,000 compounds went through this panel and 15% of them were active in at least one assay; those are over-represented in the sample as a whole. A number with no mark means an inactive call. Cut-off read from the data, not from the text of the source: active = growth inhibition above about 70%; inactive = the rest.
# Assay: NCI Yeast Anticancer Drug Screen. Data for the bub3 strain (AID 167)
# Conditions: S. cerevisiae bub3 mutant strain, at 50.0 µM, stronger effect = higher value
# Procedure, shortened: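 Inhibition values come from growth of compound-treated mutant yeast normalised to vehicle-treated controls.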
row,Structure (SMILES),growth inhibition [%]
1,CC(=O)OC12CC3CCC4C(CCC5(C)C(C(C)CCCC(C)C)CCC45)C3(C)CC1O2 (stereo unspecified),14.3
2,O=C(N/N=C\c1coc([N+](=O)[O-])c1)N/N=C/c1ccoc1,-8.35
3,O=C(Nc1ccccc1Cl)c1ccc(Cl)cc1,29.1
4,CC(C)OC(=O)c1cc(N)ccc1Cl,38.4
5,COc1cc(/C=C/C(=O)Oc2ccccc2)ccc1C(=O)O/C=C/c1ccccc1,-5.15
6,O=C(OC1COC(n2c(=O)oc3ccc(Cl)cc32)C(OC(=O)c2ccccc2)C1OC(=O)c1ccccc1)c1ccccc1 (stereo unspecified),-1.1
7,CS(=O)(=O)OCC1NC(=O)C(COS(C)(=O)=O)NC1=O (stereo unspecified),-0.65
8,COc1ccc(C(=O)N/N=C/c2c(C)n(C)n(-c3ccccc3)c2=O)cc1,-52.5
9,COc1ccc(C2OC(=O)C(=O)C2=O)cc1OC (stereo unspecified),8.7
10,CCCCCCC(C#N)(CCN(C)C)c1ccccc1 (stereo unspecified),50.1
11,CCOC(=O)N1C(c2ccccc2)N(c2ccccc2)C(c2ccccc2)N1C(=O)OCC (stereo unspecified),-15.6
12,O=C1C(N=Cc2c(O)ccc3ccccc23)CON1C(c1ccccc1)(c1ccccc1)c1ccccc1 (stereo unspecified),3.55
13,CCOC(=O)c1c[nH]c2c(=O)n(C)c(=O)[nH]c12,0.5
14,COc1ccc(/C=C2\N=C(c3ccc([N+](=O)[O-])cc3)OC2=O)cc1,0.55
15,O=C(O)C1=CN=C(C(=O)O)NN1,-4.15
16,CCCC(C)C(=O)OC1CCCCC1 (stereo unspecified),7.6
17,CCc1nc2cc(F)ccc2[nH]c1=O,40.9
18,CCOC(=O)N(CCCl)C(=O)C(C)C,-25.2
19,CN(C)C(=S)/N=c1\ssc(=S)n1Cc1ccccc1,-17.9
20,Cc1cc(=O)n2c(n1)Nc1ccccc1C2,46.4
21,O=C1c2ccccc2C(=O)N1/N=C\c1ccc(O)cc1,0.95

# Assay: NCI Yeast Anticancer Drug Screen. Data for the mlh1 rad18 strain (AID 175)
# Conditions: S. cerevisiae mlh1 rad18 strain growth inhibition; at 50.0 µM; stronger effect = higher value
# Procedure, shortened: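 A repair-deficient yeast strain is exposed to test compound, and growth is scored relative to vehicle-treated controls.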
row,Structure (SMILES),growth inhibition [%]
1,Nc1cn[nH]c(=O)n1,2.7
2,O=C(O)C1(NO)CCCCC1,-5.4
3,O=S(=O)(N1CCCCC1)N1CCCCC1,-2.4
4,O=C(Cc1ccccc1)Nc1cccc2ccccc12,0.9
5,Nc1ccc(C(=O)Nc2ccc3c(ccc4ccccc43)c2)cc1,2.35
6,O=S1(=O)OCOS(=O)(=O)OCO1,-19.9
7,Cc1ccc(S(=O)(=O)n2ccnc2)cc1,-25.9
8,Cc1cnc(N)s1,9.45
9,CC(C)CC1NC(=O)C(C(C)C)NC(=O)CC(C)COC(=O)C(CC(C)C)N(C)C(=O)C(C(C)C)NC(=O)C(C(C)C)OC1=O (stereo unspecified),14.3
10,O=C(c1nc2ccccc2[nH]1)N1CCN(c2ccccc2)CC1,7.3
11,CSC1=Nc2ccccc2N=C(c2ccccc2)C1,23.3
12,O=[N+]([O-])C1C=Nc2ccccc2N=C1,19.6
13,O=C(CO)c1ccc(-c2ccccc2)cc1,16.2
14,Nc1c(S(=O)(=O)O)cc(Br)c2c1C(=O)c1ccccc1C2=O,56.4
15,COc1cc(C(O)C(CO)Oc2c(OC)cc(C3OCC4C(c5cc(OC)c(O)c(OC)c5)OCC34)cc2OC)ccc1O (stereo unspecified),15.2
16,N#CC(C(=O)C(=O)Nc1cccc(C(F)(F)F)c1)c1c(Cl)cccc1Cl (stereo unspecified),2.15
17,CC(=O)SC1CC2CCC1C2 (stereo unspecified),15.7
18,CNc1ccn(C2OC(CO)C(O)C2O)c(=O)n1 (stereo unspecified),8.25
19,Cc1c2n(c(=O)[nH]c1=O)C1OC(CO)C(N=[N+]=[N-])C1O2 (stereo unspecified),-32.2
20,CC(=O)OC12CC3CCC4C(CCC5(C)C(C(C)CCCC(C)C)CCC45)C3(C)CC1O2 (stereo unspecified),42.2

row,Structure (SMILES),growth inhibition [%]
1,O=C(N/N=C\c1coc([N+](=O)[O-])c1)N/N=C/c1ccoc1,1.1
2,O=C(Nc1ccccc1Cl)c1ccc(Cl)cc1,-4.75
3,CC(C)OC(=O)c1cc(N)ccc1Cl,34
4,COc1cc(/C=C/C(=O)Oc2ccccc2)ccc1C(=O)O/C=C/c1ccccc1,13.5
5,O=C(OC1COC(n2c(=O)oc3ccc(Cl)cc32)C(OC(=O)c2ccccc2)C1OC(=O)c1ccccc1)c1ccccc1 (stereo unspecified),10.7
6,CS(=O)(=O)OCC1NC(=O)C(COS(C)(=O)=O)NC1=O (stereo unspecified),3.7
7,COc1ccc(C(=O)N/N=C/c2c(C)n(C)n(-c3ccccc3)c2=O)cc1,-48.5
8,COc1ccc(C2OC(=O)C(=O)C2=O)cc1OC (stereo unspecified),-8.65
9,CCCCCCC(C#N)(CCN(C)C)c1ccccc1 (stereo unspecified),22.8
10,CCOC(=O)N1C(c2ccccc2)N(c2ccccc2)C(c2ccccc2)N1C(=O)OCC (stereo unspecified),14.8
11,O=C1C(N=Cc2c(O)ccc3ccccc23)CON1C(c1ccccc1)(c1ccccc1)c1ccccc1 (stereo unspecified),40.5
12,CCOC(=O)c1c[nH]c2c(=O)n(C)c(=O)[nH]c12,24.1
13,COc1ccc(/C=C2\N=C(c3ccc([N+](=O)[O-])cc3)OC2=O)cc1,18.4
14,O=C(O)C1=CN=C(C(=O)O)NN1,-34.5
15,CCCC(C)C(=O)OC1CCCCC1 (stereo unspecified),3
16,CCc1nc2cc(F)ccc2[nH]c1=O,-7.55
17,CCOC(=O)N(CCCl)C(=O)C(C)C,-11.1
18,CN(C)C(=S)/N=c1\ssc(=S)n1Cc1ccccc1,-86.5
19,Cc1cc(=O)n2c(n1)Nc1ccccc1C2,6.8
20,O=C1c2ccccc2C(=O)N1/N=C\c1ccc(O)cc1,33.5
